# The list is not random: actives were taken first. Their share in the collection is about 3.7%.
# NALP3 yeast inh: NALP3 inflammasome inhibitors in reconstituted yeast, primary screen, luminescence, uHTS. inhibition, % at 10 µM. actives 0.39% (n = 330,000). Yeast reconstituted NLRP3/ASC/caspase-1, beta-gal luminescence, 24 h. AID 2825, 2010;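 active = inhibition of 50% or more; inactive = inhibition below 50%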
# tim10-1 inh: growth inhibitors of tim10-1 mutant yeast, primary screen, luminescence, uHTS. S. cerevisiae tim10-1 ts strain growth, BacTiter-Glo, 24 h. inhibition, % at 20 µM. actives 2.2% (n = 330,000). AID 463190, 2010;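 active = inhibition of at least 40%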;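 note: mutant grown at 25 °C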
# tim23-1 inh: growth inhibitors of tim23-1 mutant yeast, primary screen, luminescence, uHTS; actives 1.3% (n = 330,000); AID 463212, 2010; S. cerevisiae tim23-1 growth, BacTiter-Glo luminescence, 24 h; inhibition, % at 20 µM;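 active = growth inhibition of the mutant yeast at or above 50%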;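 note: temperature-sensitive mutant grown at 25 °C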
# PfHsp90 yeast 2: growth inhibition of PfHsp90-expressing yeast, primary screen, antimalarial PfHsp90 inhibitor project, S. cerevisiae, BacTiter-Glo luminescence, single point, set 2 | actives 0.32% (n = 310,000) | inhibition, % at 9.4 µM | BacTiter-Glo ATP, 48 h; yeast lacking PDR1 and PDR3 efflux regulators;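 active = every replicate shows inhibition above about 80%, whatever the replicate mean, limit read from the data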
# TIM10 inh: growth inhibitors of isogenic TIM10 control yeast, primary screen, counter-screen for tim10-1 yeast inhibitor project, luminescence, uHTS. inhibition, % at 10 µM. actives 1.4% (n = 330,000). AID 463195, 2010. S. cerevisiae TIM10 strain growth, BacTiter-Glo luminescence, 24 h;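 active = inhibition of 40% or more at the single tested concentration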;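 note: wild-type TIM10 isogenic control strain grown at permissive 25 °C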
# TIM10 conf: growth inhibitors of wild-type TIM10 yeast, confirmation, counter-screen for tim10-1 synthetic lethality project, single concentration, luminescence, S. cerevisiae; shares compounds with TIM10 inh; S. cerevisiae tim10 strain growth, BacTiter-Glo luminescence, 24 h; inhibition, % at 10 µM; actives 63% (n = 4,600); AID 463215, 2010;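 active = inhibition of yeast growth at or above a set limit in either of two replicates at 10 µM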; note: this counterscreen used the strain with wild-type TIM10
# tim23-1 conf: tim23-1 mutant yeast growth inhibitors, confirmation, luminescence, single concentration | shares compounds with tim23-1 inh | inhibition, % at 20 µM | actives 83% (n = 4,400) | S. cerevisiae tim23-1 growth, BacTiter-Glo luminescence, 24 h;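 active = inhibition above about 39% in either of two replicate wells at 20 µM, limit read from the data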;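 note: temperature-sensitive tim23-1 mutant grown at 25 °C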
# Hits are given with their value; i = inactive; nt = no result given.
SMILES,NALP3 yeast inh,tim10-1 inh,tim23-1 inh,PfHsp90 yeast 2,TIM10 inh,TIM10 conf,tim23-1 conf
O=C(NNC(=O)C1CC(c2cccs2)=NO1)NC1CCCCC1 (stereo not drawn),i,i,i,i,i,nt,nt
COc1cc(NC(=O)COc2ccc3c(C)cc(=O)oc3c2C)cc(OC)c1OC,i,i,i,i,i,nt,nt
O=[N+]([O-])c1cc2oc3c(c2c(C=NCc2ccccc2)c1O)CCCC3,i,i,77,i,54,i,i
COP(=O)(OC)C(NC(=O)Nc1ccccc1)c1ccccc1 (stereo not drawn),i,i,i,i,i,nt,nt
Cc1cccc(/C(N)=N/OC(=O)c2ccc(Cl)cc2Cl)c1,i,i,66,i,86,88,40
NNc1nc2c(Cl)c(Cl)ccc2s1,i,i,68,i,41,28,52
O=C(Oc1coc(CSc2ncccn2)cc1=O)c1ccccc1[N+](=O)[O-],i,i,62,i,59,52,49
CCCN1C(=O)c2ccc(C(=O)Nc3ccccc3C(=O)O)cc2C1=O,i,i,i,i,i,nt,nt
Cc1cc(OCC(=O)NN2C(=O)c3ccccc3C2=O)ccc1Cl,i,i,i,i,i,nt,nt
COc1ccc(C(=O)/C=C/C(=O)N(CC(=O)NC2CCCCC2)Cc2cccs2)c(O)c1,i,i,62,94,49,47,36
CNC(=O)c1cc2c(=O)n3cccc(C)c3nc2n(C(C)C)c1=N,i,i,i,nt,i,nt,nt
CCOC(=O)c1c(-c2ccccc2)csc1NC(=O)CCN1C(=O)c2ccccc2C1=O,i,i,i,i,i,nt,nt
Oc1ccc(Nc2nc(-c3ccccc3O)nc3ccccc23)cc1,i,i,75,i,47,62,i
COCCCN(C(=O)CSCC(=O)Nc1ccc(C)cc1)c1c(N)n(Cc2ccccc2)c(=O)[nH]c1=O,nt,nt,nt,i,nt,nt,nt
Cc1cc(/C=N/NC(N)=S)c(C)n1-c1ccc(Cl)c(Cl)c1,i,i,i,i,i,nt,nt
O=C(/C=C/c1ccccc1Cl)N(c1ccccn1)C1CCCCC1,i,i,i,i,i,nt,nt
COc1ccc(OC)c2[nH]c(C(=O)N/N=C/c3ccccc3O)cc12,i,i,54,i,45,i,50
N=c1oc2cc(O)ccc2cc1C(=O)Nc1ccc(Br)cc1,i,i,55,i,41,i,56
O=c1c2c3c(sc2ncn1/N=C/c1ccc(Br)o1)CCCC3,i,i,51,i,44,46,54
Cc1ccc(-c2nc3ccccc3[nH]2)s1,i,i,51,i,40,i,71
Cc1ccc(S(=O)(=O)CCC(=O)OCC(=O)Nc2cc(S(=O)(=O)N3CCOCC3)ccc2Cl)cc1,nt,nt,nt,i,nt,nt,nt
CC(NC(=O)COC(=O)c1ccc(Br)o1)c1ccccc1 (stereo not drawn),i,i,i,i,i,nt,nt
Cc1ccc(/C=C/C(=O)c2ccc([N+](=O)[O-])o2)cc1,i,i,57,nt,68,78,i
O=C(CCl)N(CCCNC(=O)C(F)(F)F)c1ccc([N+](=O)[O-])cc1,i,i,i,i,i,nt,nt
C=CCOc1cccc(C(=O)/C=C2/C(=O)Nc3ccccc32)c1,i,i,76,i,85,80,i
SMILES,NALP3 yeast inh,tim10-1 inh,tim23-1 inh,PfHsp90 yeast 2,TIM10 inh,TIM10 conf,tim23-1 conf
CC(Oc1ccc(Br)cc1)C(=O)NCC(c1cccs1)N1CCOCC1 (stereo not drawn),i,i,i,i,i,nt,nt
c1ccc2c(CN3CCOCC3)csc2c1,i,i,i,i,i,nt,nt
Cc1ccc(-c2nnc(N3CCN(c4ccccn4)CC3)c3ccccc23)cc1,i,i,65,i,48,i,72
CCn1c(COc2ccccc2C)nnc1SCC(=O)CC(=O)Nc1ccccc1OC,i,i,i,i,i,nt,nt
O=C1c2c(O)ccc(O)c2C(=O)c2c(NCCNCCO)ccc(NCCNCCO)c21,i,i,i,i,i,nt,nt
O=[N+]([O-])c1ccc(O)c(/C=N/NC(=S)Nc2ccc(Cl)cc2Cl)c1,i,i,81,i,46,43,77
Cc1ccccc1NC(=O)/C(C#N)=C/c1ccsc1,i,i,i,nt,i,nt,nt
CN(Cc1cccc(Cl)c1Cl)C(=O)c1cc(S(=O)(=O)N2CCOCC2)ccc1F,i,i,i,i,i,nt,nt
Cc1cc(C)cc(CSc2ccc(S(=O)(=O)N3CCCC3)cn2)c1,i,i,i,i,i,nt,nt
O=C(NCc1cccc(C(F)(F)F)c1)C1CCCN(c2ncccn2)C1 (stereo not drawn),i,i,i,nt,i,nt,nt
O=C(/C=C/c1ccccc1)Nc1ccc2c(c1)OCCO2,i,i,54,i,46,i,70
N#Cc1nc(-c2ccccc2F)oc1NCCc1ccccc1,i,i,57,i,66,61,78
Cc1ccc(/C=N/NC(=O)c2c(-c3ccccc3)noc2C)c(O)c1,i,i,57,nt,43,i,42
Cc1noc(C)c1COc1ccc(C(=O)NNC(=O)c2ccccc2F)cc1,i,i,i,i,i,nt,nt
COc1ccc(C(=O)NCC(c2ccccc2)c2ccccc2)cc1S(=O)(=O)N1CCOCC1,nt,nt,nt,i,nt,nt,nt
CCCCc1noc(-c2c(-c3ccccc3Cl)noc2C)n1,i,i,i,nt,i,nt,nt
O=C(Nc1ccc(F)cc1)c1ccc2c(=O)n(CC3CCCO3)c(=S)[nH]c2c1 (stereo not drawn),i,i,i,i,i,nt,nt
Cc1ccccc1OCc1occc1C(=O)Nc1cccc(-n2cnnn2)c1,i,i,i,i,i,nt,nt
CN1CC(=O)N(CC(=O)Nc2cccc3ccccc23)C1=O,i,i,i,i,i,nt,nt
N#Cc1nc(NCC(F)F)nc(Nc2cc(F)cc(F)c2)n1,i,i,69,i,42,50,65
Cc1cc(C(F)(F)F)n(-c2ccc(N)cc2)n1,i,i,i,i,i,nt,nt
Nc1ccc(-c2nc(-c3ccccc3)nc3ccccc23)cc1,i,i,67,i,56,54,57
CCOC(=O)c1sc(NC(=O)c2ccccc2)cc1C,i,i,64,i,50,32,72
COC(=O)CNc1cc(S(=O)(=O)N2CCCCC2)ccc1Oc1cccc(C)c1,i,i,i,i,i,nt,nt
N/C(=N\OC(=O)c1cc(Cl)ccc1Cl)c1ccccn1,i,i,66,i,58,44,57
Clc1ccc(-c2nnc(NCc3ccccc3)c3ccccc23)cc1,i,i,68,i,54,57,71

# High-throughput results: PubChem BioAssay, several laboratories
